The list is not random: actives were taken first. Their share in the collection is about 9.4%.
ELG1 genotoxic = inducers of genotoxicity in HEK293T ELG1-luciferase cells. HEK293T ELG1-luciferase reporter, luminescence, 16 h. Potency, µM (highest dose often 46 µM), without a hit: at the top dose activity change, positive = activation, most hits filed as activators. 330,000 compounds, 1.3% hits. AID 504466; also: % of control where 0% means no effect; nearly all actives have a fitted effect of over 60% in size
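DMSO vehicle served as control against compound-treated ELG1-luciferase HEK293T cells; exposure lasted 16 hr at 37 °C and 5% CO2, followed by ONE-Glo luminescence detection after 30 min.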
ELG1 DNA repair = inhibitors of ELG1-dependent DNA repair in HEK293T cells. HEK293T ELG1-luciferase reporter, luminescence, 16 h; DNA damage induced by 5-fluorouridine. Potency, µM (titrated, usually from 46.1 µM), without a hit: top-dose activity change, negative = inhibition, hits mostly inhibitors. 330,000 compounds, 2.3% hits; also: % is scaled to controls: 0 for no effect and ±100 for the full control effect; nearly all actives have a fitted effect of over 55% in size
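Luminescence from the luciferase reporter, measured 30 min after ONE-Glo reagent at room temperature, was the read-out. Beforehand, 2,000 cells per well were exposed for 16 hr at 37 °C to 5-fluorouridine together with compound or vehicle.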
Rab9 promoter act = activators of Rab9 promoter. Huh7 Rab9 promoter-luciferase reporter, luminescence, 24 h. Potency, µM (series often up to 9.22 µM), inactives show at the top dose activation, negative = inhibition, actives largely listed as activators. 320,000 compounds, 2.8% hits; also: % of control where 0% means no effect; nearly all actives have a fitted effect of over 60% in size
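Quantitative HTS format; Huh7 Rab9-luciferase reporter cells (1500/well) receive compound 2 h post-plating, incubate 24 h at 37 °C, then get luciferase reagent for 10 min before luminescence reading.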
FLuc modulator = inhibits or activates purified firefly luciferase, miR-21 counter-screen | purified FLuc, Km substrates, luminescence inhibition | Potency, µM (series often up to 57.5 µM), for the others: at the highest dose activity change, negative = inhibition, hits mostly inhibitors | 360,000 compounds, 6.9% hits | AID 588342;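 also: plate controls were vehicle for no effect and reference inhibitor for full effect; nearly all actives have a fitted effect of over 55% in size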
Target sequence (P08659 whole entry, looked up): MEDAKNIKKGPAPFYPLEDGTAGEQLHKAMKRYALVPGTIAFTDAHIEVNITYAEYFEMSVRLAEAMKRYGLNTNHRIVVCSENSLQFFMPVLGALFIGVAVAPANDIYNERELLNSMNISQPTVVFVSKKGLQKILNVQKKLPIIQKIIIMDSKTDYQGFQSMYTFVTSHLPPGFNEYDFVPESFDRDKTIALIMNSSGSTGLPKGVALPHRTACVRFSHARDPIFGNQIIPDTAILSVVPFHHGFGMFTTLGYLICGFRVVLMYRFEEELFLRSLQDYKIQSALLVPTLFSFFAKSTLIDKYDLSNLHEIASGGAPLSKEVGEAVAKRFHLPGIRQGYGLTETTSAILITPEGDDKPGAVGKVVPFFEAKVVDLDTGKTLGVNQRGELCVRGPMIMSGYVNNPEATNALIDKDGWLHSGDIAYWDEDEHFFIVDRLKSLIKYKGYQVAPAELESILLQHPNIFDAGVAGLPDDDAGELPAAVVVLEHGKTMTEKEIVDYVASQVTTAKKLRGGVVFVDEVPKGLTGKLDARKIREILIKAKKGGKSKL
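Biochemical qHTS of compounds, final roughly 60 µM downward over six points, against 10 nM purified firefly luciferase using Km concentrations of substrates (10 uM D-luciferin, 10 uM ATP) in Tris acetate pH 7.5 buffer; luminescence output.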
NPC1 promoter act = NPC1 promoter activation; Huh7 NPC1 promoter luciferase reporter, 24 h; Potency, µM (top dose mostly 9.22 µM), for the others: at the highest dose activation, hits mostly activators; 320,000 compounds, 2.4% hits; also: % of control where 0% means no effect; nearly all actives have a fitted effect of over 60% in size
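Quantitative HTS used a cell-based reporter: Huh7 cells stably bearing the NPC1 promoter upstream of luciferase were treated with compounds for 24 h, and promoter activation was read as luminescence.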
SMN2 splice up = increases expression of the SMN2 splice variant; Potency, µM (doses to about 46.1 µM), for the others: at the top dose activity change, positive = activation, actives largely listed as activators; HEK293 SMN2-luciferase splicing reporter, luminescence, 30-36 h; 210,000 compounds, 2.8% hits; also: % of control where 0% means no effect; nearly all actives have a fitted effect of over 55% in size
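HEK293 cells carry an SMN2 minigene-luciferase reporter in which exon 7 inclusion puts luciferase in frame. Cells were seeded at 2000 cells/well, attached for 10-12 hours, then exposed to compounds for 30-36 hours at 37C before ONE-Glo luminescence.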
* hit, by the source's call; ? = inconclusive; . = not tested or not shown; [ ] = remark or other dose. Calls follow the shape of the dose curve; as a rule, active = well fitted curve in the direction sought with a large enough effect; inconclusive = small, poorly fitted or top-dose-only effect, or another doubt; inactive = no such curve, though single readings can be large; an effect the other way counts as inactive or inconclusive. Potency is read from the fitted curve at half-maximal effect.

SMILES	ELG1 genotoxic	ELG1 DNA repair	Rab9 promoter act	FLuc modulator	NPC1 promoter act	SMN2 splice up
CC(C)c1ccc(C(=O)CC2(O)C(=O)N(CCc3ccccc3)c3ccc(Cl)cc32)cc1 (stereo not drawn)	.	.	.	-10.0%	.	-11.3%
COc1ccc(-c2nsc3c(N4CCCCC4)ncnc23)cc1	?	?	?	0.0849µM*	?	-73.4%
COc1cc(OC)cc(C(=O)Nc2nnc(SCC(=O)NCc3ccco3)s2)c1	?	21.4%	?	?	19.5%	.
CCOc1cc2[nH]c(=O)n(CCCCC(=O)N3CCN(c4ccccc4OC)CC3)c(=O)c2cc1OCC	.	.	.	1.4%	.	.
Cc1nc2c(c(=O)n1CCC1=CCCCC1)c1nc3ccccc3nc1n2/N=C/c1ccco1	-3.0%	5.17µM*	-8.1%	-0.2%	1.1%	-19.8%
CCCCn1c(SCc2ccccc2C#N)nc2c(sc3ccccc32)c1=O	.	.	.	-6.6%	.	.
Cn1c2ccccc2c2cc(/C=N/NC(=O)c3cc(O)ccc3O)ccc21	-5.0%	-18.6%	10.0%	?	-12.6%	.
Nc1nc2ccc(NC(=O)c3ccco3)cc2s1	?	?	?	15.1µM*	?	.
COc1ccc(-c2noc(Cn3c(=O)c4ccccc4n(CC(=O)Nc4cccc(OC)c4)c3=O)n2)cc1	.	.	.	-2.5%	.	.
O=C(Nc1nnc(-c2ccco2)s1)c1ccccc1	1.16µM*	?	0.398µM*	3.01µM*	0.794µM*	2µM*
CCOC(=O)c1c(/C=N/Nc2ccccc2)c2sc(C)cc2n1C	.	.	14.1%	?	11.3%	.
COc1ccc(C(=O)Nc2ccc(C(=O)Nc3cccc(C)c3)cc2)cc1	13µM*	?	-11.5%	2.9%	-8.2%	.
Cc1ccc(/C=N/NC(=O)c2c[nH]c3ccccc23)s1	13.9%	?	0.562µM*	7.57µM*	1.58µM*	12.6µM*
CCOC(=O)C1CCCN(C(=O)c2ccc3c(c2)sc2nc(-c4cccc(OC)c4)cn23)C1 (stereo not drawn)	.	.	.	-12.7%	.	.
CCOc1cc(/C=N/O)cc(Br)c1OCC	-1.0%	?	0.8%	0.8%	-5.6%	-39.7%
Cc1[nH]n2c(=O)c3c(nc2c1-c1ccc(F)cc1)CCCC3	-7.4%	-9.9%	-6.6%	-1.1%	-4.6%	.
S=C(NCCc1cccc(Cl)c1)NC1CCCCC1	?	?	2.82µM*	19µM*	3.55µM*	.
O=C(/C=C/c1ccc2c(c1)OCO2)Nc1nc2ccccc2s1	18.4µM*	?	0.794µM*	1.2µM*	1.58µM*	3.55µM*
CC(C)COCc1ccc(O)c2ncccc12	-2.7%	20.6µM*	-38.3%	0.7%	-30.0%	.
O=C(Nc1ccc2nc(SCC(=O)N3CCCC3)sc2c1)c1cccc(F)c1	.	.	.	2.0%	.	.
COc1ccc(/C=C/C(=O)NC(=S)NNC(=O)c2c(-c3ccccc3)noc2C)cc1	-0.8%	0.5%	-10.3%	1.8%	0.9%	-50.4%
NC(=O)C1CCN(C(=O)c2ccc(NC(=O)c3nsc4ccccc34)cc2)CC1	.	.	.	1.69µM*	.	.
CN(C)CCCN(C(=O)C1COc2ccccc2O1)c1nc2cc3c(cc2s1)OCO3 (stereo not drawn)	2.6%	14.9%	-1.4%	0.0%	-4.5%	.
CCOC(=O)c1cc(-c2ccccc2)n(CCC(=O)N2CCN(c3ccccn3)CC2)c1C	-6.3%	23.1µM*	0.9%	0.8%	-0.6%	-1.2%
CC1CCC(C(=O)O)([C@H](Br)C(=O)O)CC1 (stereo partly drawn)	.	.	.	.	.	-0.8%[9.22 µM]
COc1ccc(N=Nc2n(C)c3ccccc3[n+]2C)cc1	0.92µM*	?	?	0.0757µM*	0.708µM*	.
Cc1c(C(=O)Nc2ccc(-c3nc4cc(Cl)ccc4o3)cc2)oc2ccccc12	.	.	.	-0.8%	.	-2.6%
Cc1occc1C(=O)Nc1cccc(C(=O)NCc2ccccc2)c1	-3.5%	?	-7.9%	0.7%	-1.5%	-7.7%
Cn1cccc1C(=O)N1CCC2(CCN(C(=O)Nc3cccc(F)c3)CC2)CC1	.	.	.	.	.	-16.9%
